Measured values taken from PubChem BioAssay (Tox21).
Results filed as inconclusive are left out. Calls of active or inactive are those of the source. Unless noted, the call rests on the fitted dose curve; in most records, active means well fitted curve in the direction sought with a large enough effect in the repeat runs; inconclusive means weak or mixed curves; inactive means flat fitted curve, though single readings scatter.

How the values were obtained:
[1] = qHTS assay to test for compound auto fluorescence at 535 nm (green) in HEK293 cells (AID 720680)
[2] = qHTS assay to test for compound auto fluorescence at 460 nm (blue) in HEK293 cell free culture (AID 720681)
Outline: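 Compounds were added to cell-free DMEM with 10% FBS and fluorescence read directly. The blue channel used 405 nm excitation and 460 nm emission, with triamterene as the reference fluorophore.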

[3] = qHTS assay to test for compound auto fluorescence at 535 nm (green) in HEK293 cell free culture (AID 720682)
Outline: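 Each library compound, or DMSO control, is added by pintool to medium alone, comprising DMEM and 10% FBS. Emission at 535 nm following 485 nm excitation is quantified against fluorescein.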

[4] = qHTS assay to test for compound auto fluorescence at 590 nm (red) in HEK293 cell free culture (AID 720683)
Outline: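 Cell-free wells of DMEM with 10% FBS received compound, and intrinsic fluorescence was read at excitation/emission 540/590 nm. Values expressed as equivalence to Rose Bengal sodium.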

[5] = qHTS assay to test for compound auto fluorescence at 590 nm (red) in HepG2 cell free culture (AID 720684)
Outline: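 Compounds are added to culture medium (MEM, 10% FBS) lacking cells, then fluorescence is read at excitation 540 nm, emission 590 nm, with Rose Bengal sodium as the equivalency standard.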

[6] = qHTS assay to test for compound auto fluorescence at 460 nm (blue) in HepG2 cell free culture (AID 720685)
Outline: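 Compound (23 nL) or DMSO pinned into cell-free MEM with 10% FBS; blue fluorescence read at 405/460 nm excitation/emission, expressed as auto-fluorescence equivalency to triamterene.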

[7] = qHTS assay to test for compound auto fluorescence at 535 nm (green) in HepG2 cell free culture (AID 720686)
[8] = qHTS assay to test for compound auto fluorescence at 460 nm (blue) in HepG2 cells (AID 720687)
Outline: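 HepG2 cells in MEM with 10% FBS, attached overnight at 37 C, were exposed to compound or DMSO for 1 hr at 37 C, 5% CO2. Blue fluorescence was read at 405/460 nm, with triamterene as reference fluorophore.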

[9] = target: Glucocorticoid receptor (Homo sapiens) (UniProt P04150); assay: qHTS assay to identify small molecule agonists of the glucocorticoid receptor (GR) signaling pathway (AID 720691; active means well fitted activation curve with a large enough effect in the signal ratio in the repeat runs, not every such curve was filed as active; the % refers to the signal ratio)
Chain of Glucocorticoid receptor (Homo sapiens) (P04150 whole entry, looked up): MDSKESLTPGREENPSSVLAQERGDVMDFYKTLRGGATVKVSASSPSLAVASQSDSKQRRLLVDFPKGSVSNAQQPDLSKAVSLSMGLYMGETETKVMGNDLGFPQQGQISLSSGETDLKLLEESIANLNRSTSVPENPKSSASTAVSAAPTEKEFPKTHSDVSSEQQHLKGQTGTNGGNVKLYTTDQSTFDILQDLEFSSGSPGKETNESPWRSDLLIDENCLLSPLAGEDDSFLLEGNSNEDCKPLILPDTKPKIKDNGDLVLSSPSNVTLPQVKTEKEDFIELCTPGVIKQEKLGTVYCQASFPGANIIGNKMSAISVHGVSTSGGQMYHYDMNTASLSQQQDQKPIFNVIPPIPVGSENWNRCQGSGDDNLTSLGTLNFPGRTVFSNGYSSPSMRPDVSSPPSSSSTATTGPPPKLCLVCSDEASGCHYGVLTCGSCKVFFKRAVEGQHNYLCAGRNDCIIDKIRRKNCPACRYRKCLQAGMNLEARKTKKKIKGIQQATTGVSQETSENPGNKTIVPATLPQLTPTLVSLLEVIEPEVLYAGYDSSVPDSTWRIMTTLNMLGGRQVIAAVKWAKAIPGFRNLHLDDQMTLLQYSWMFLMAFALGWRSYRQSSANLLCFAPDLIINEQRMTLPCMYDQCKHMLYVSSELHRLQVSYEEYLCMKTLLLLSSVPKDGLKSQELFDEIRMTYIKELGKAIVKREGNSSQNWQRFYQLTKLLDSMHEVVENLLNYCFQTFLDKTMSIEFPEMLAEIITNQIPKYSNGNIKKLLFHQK
Outline: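 GR-bla HeLa cells (beta-lactamase reporter under glucocorticoid response element) were plated 4 h at 37 C/5% CO2, given compounds in DMSO, and incubated 18 h at 37 C. LiveBLAzer B/G FRET substrate was added for 2 h at room temperature, then fluorescence intensity read.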

[10] = target: Glucocorticoid receptor (Homo sapiens) (UniProt P04150); assay: qHTS assay to identify small molecule antagonists of the glucocorticoid receptor (GR) signaling pathway (AID 720692; active means well fitted inhibition curve with a large enough effect in the signal ratio in the repeat runs, not every such curve was filed as active; the % refers to the signal ratio)
Outline: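 GR-bla HeLa cells (beta-lactamase reporter under glucocorticoid response element) were pre-plated 4 h at 37 C, treated with compounds plus 5 nM dexamethasone (final) for 18 h, then read by LiveBLAzer B/G FRET fluorescence after 2 h.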
On the % scale 0 is the no-effect control and ±100 the full control effect.

CCC(O)C(C)(C)C (stereo unspecified)
inactive: outcome [1] | outcome [2] | outcome [3] | outcome [4] | outcome [5] | outcome [6] | outcome [7] | outcome [8]

Cc1cccc(C(=O)O)c1[N+](=O)[O-]
inactive: outcome [1] | outcome [2] | outcome [3] | outcome [4] | outcome [5] | outcome [6] | outcome [7] | outcome [8]

C[CH2][Ge]([Cl])([CH2]C)[CH2]C
inactive: outcome [1] | outcome [2] | outcome [3] | outcome [4] | outcome [5] | outcome [6] | outcome [7] | outcome [8]

CC(=O)OCCCc1ccccc1
inactive: outcome [1] | outcome [2] | outcome [3] | outcome [4] | outcome [5] | outcome [6] | outcome [7] | outcome [8]

CCC(C)(CCC(C)C)C(=O)[O-].CCC(C)(CCC(C)C)C(=O)[O-].[Zn+2] (stereo unspecified)
inactive: outcome [1] | outcome [2] | outcome [3] | outcome [4] | outcome [5] | outcome [6] | outcome [7] | outcome [8]

O=CN1CCOCC1
inactive: outcome [1] | outcome [2] | outcome [3] | outcome [4] | outcome [5] | outcome [6] | outcome [7] | outcome [8]

O=P(O)(O)OCC(O)CO (stereo unspecified)
inactive: outcome [1] | outcome [2] | outcome [3] | outcome [4] | outcome [5] | outcome [6] | outcome [7] | outcome [8]

CC(C)COC(=O)CCCCC(=O)OCC(C)C
inactive: outcome [1] | outcome [2] | outcome [3] | outcome [4] | outcome [5] | outcome [6] | outcome [7] | outcome [8]

CCNC(=O)/C=C/c1cccc(Br)c1
inactive: outcome [1] | outcome [2] | outcome [3] | outcome [4] | outcome [5] | outcome [6] | outcome [7] | outcome [8] | Potency [9]

CCCCCCCCOC(C)=O
inactive: outcome [1] | outcome [2] | outcome [3] | outcome [4] | outcome [5] | outcome [6] | outcome [7] | outcome [8]

CCC(C)(C)C1CCC(=O)CC1
inactive: outcome [1] | outcome [2] | outcome [3] | outcome [4] | outcome [5] | outcome [6] | outcome [7] | outcome [8]

CC(C)SCc1ccco1
inactive: outcome [1] | outcome [2] | outcome [3] | outcome [4] | outcome [5] | outcome [6] | outcome [7] | outcome [8]

OC(CCN1CCCCC1)(c1ccccc1)c1ccccc1
inactive: outcome [1] | outcome [2] | outcome [3] | outcome [4] | outcome [5] | outcome [6] | outcome [7] | outcome [8]

CC(=O)/C=C/c1ccco1
inactive: outcome [1] | outcome [2] | outcome [3] | outcome [4] | outcome [5] | outcome [6] | outcome [7] | outcome [8]

O=CO
inactive: fluorescence, % of fluorescein [1] -0.109% [at 9.17 µM] | fluorescence, % of fluorescent control [2] -0.189% [at 9.17 µM] | activity change [3] -0.0948% [at 9.17 µM] | fluorescence, % of fluorescent control [4] -0.0633% [at 9.17 µM] | fluorescence, % of Rose Bengal [5] 0.0285% [at 9.17 µM] | fluorescence, % of fluorescent control [6] -0.136% [at 9.17 µM] | fluorescence, % of fluorescein control [7] -0.0013% [at 9.17 µM] | fluorescence, % of fluorescent control [8] 0.0876% [at 9.17 µM]

COc1cccc2sc(N)nc12
inactive: outcome [1] | outcome [2] | outcome [3] | outcome [4] | outcome [5] | outcome [6] | outcome [7] | outcome [8]

CCC1COC(=O)O1 (stereo unspecified)
inactive: outcome [1] | outcome [2] | outcome [3] | outcome [4] | outcome [5] | outcome [6] | outcome [7] | outcome [8] | Potency [9]

C=C(C)C(=O)OCCCCCCOC(=O)C(=C)C
inactive: outcome [1] | outcome [2] | outcome [3] | outcome [4] | outcome [5] | outcome [6] | outcome [7] | outcome [8] | Potency [9]

O=C1OC(=O)c2ccccc21
inactive: outcome [1] | outcome [2] | outcome [3] | outcome [4] | outcome [5] | outcome [6] | outcome [7] | outcome [8] | Potency [9]

C=CCOC(=O)c1ccc(C(=O)OCC=C)c(C(=O)OCC=C)c1
inactive: outcome [1] | outcome [2] | outcome [3] | outcome [4] | outcome [5] | outcome [6] | outcome [7] | outcome [8] | Potency [9]

CNC(=O)NC
inactive: outcome [1] | outcome [2] | outcome [3] | outcome [4] | outcome [5] | outcome [6] | outcome [7] | outcome [8] | Potency [9]

NC(=O)C1(N2CCCCC2)CCN(CCCC(=O)c2ccc(F)cc2)CC1
inactive: outcome [1] | outcome [2] | outcome [3] | outcome [4] | outcome [5] | outcome [6] | outcome [7] | outcome [8] | Potency [9]

COc1ccc(/C=N/NC(=O)c2ccncc2)cc1OC
inactive: outcome [1] | outcome [2] | outcome [3] | outcome [4] | outcome [5] | outcome [6] | outcome [7] | outcome [8] | Potency [9] | outcome [10]

CC1=NN(c2ccc(S(=O)(=O)O)cc2)C(=O)C1N=Nc1ccccc1 (stereo unspecified)
inactive: outcome [1] | outcome [2] | outcome [3] | outcome [4] | outcome [5] | outcome [6] | outcome [7] | outcome [8] | Potency [9] | outcome [10]

O=C(Nc1cccc(C2=NCCN2)c1)Nc1cccc(C2=NCCN2)c1
inactive: outcome [1] | outcome [2] | outcome [3] | outcome [4] | outcome [5] | outcome [6] | outcome [7] | outcome [8] | Potency [9]

C=CCOc1c(Br)cc(Br)cc1Br
inactive: outcome [1] | outcome [2] | outcome [3] | outcome [4] | outcome [5] | outcome [6] | outcome [7] | outcome [8] | Potency [9]
